# From ChEMBL document CHEMBL1157539, “Thousands of chemical starting points for antimalarial lead identification” (Nature, 2010)
# Columns and labels:
# Assay type in all cases: functional
# Plasmodium falciparum [1] = assay: GSK_TCMDC: Inhibition of Plasmodium falciparum 3D7 in whole red blood cells, using parasite LDH activity as an index of growth. Test compounds present at 2uM
# Plasmodium falciparum [2] = assay: GSK_TCMDC: Inhibition of Plasmodium falciparum Dd2 in whole red blood cells, using parasite LDH activity as an index of growth. Test compounds present at 2uM
# HepG2 = assay: GSK_TCMDC: Percent inhibition of human HepG2 cell line. Test compounds present at 10uM.
Structure (SMILES),Inhibition (Plasmodium falciparum [1]) [%],Inhibition (Plasmodium falciparum [2]) [%],Inhibition (HepG2) [%]
CS(=O)(=O)c1ccc(-c2cncc(Nc3cccc([N+](=O)[O-])c3)c2)cc1,97,70,6
Cc1ccc(O)c(C(=O)c2cc(C(=O)Nc3ccccc3C)c(=O)n(-c3ccccc3C)c2)c1,98,81,0
Br.CCCCc1ccc(CCNCCCCCCNCCc2ccc(O)c(O)c2)cc1,100,0,45
C=C[C@H]1CN(CCCCCCC)CC[C@H]1C[C@@H](Cc1ccnc2ccc(OC)cc12)OC(=O)[C@](OC)(c1ccccc1)C(F)(F)F,96,96,12
O=C(N[C@@H](CC1CCCCC1)C(=O)NCc1cccc(C(F)(F)F)c1)c1ccc(O)c(-c2ccc(Cl)c(Cl)c2)c1,98,100,0
c1ccc(COc2ccc(COc3ccc(Cn4ccnc4)cc3)cc2)cc1,86,45,9
CCOc1ccccc1NC(=O)Nc1ccc2c(c1)CCN(C1CCC1)CC2.Cl,88,2,15
CCOC(=O)NC1=NC(C)(C)N(OCc2cccc3c2ccc2ccccc23)C(NC(=O)OCC)=N1,98,3,3
O=C(O)C(F)(F)F.c1cncc(CCNCc2ccc(-c3ccc(CNC4Cc5ccccc5C4)cc3)cc2)c1,92,29,32
CCOc1cc(C)ccc1C1CCN(CCCCNC(=O)c2coc(-c3ccc(Cl)cc3)c2)CC1.Cl,92,30,34
O=C(c1ccc(O)c(-c2cc(Cl)cc(Cl)c2)c1)N1CCCC1,90,57,3
COc1ccc(C(=O)CCC(=O)N(CCSC(C)(C)C)Cc2ccc(-c3ccc(CNCCc4ccc(S(C)(=O)=O)cc4)cn3)cc2)cc1F.O=C(O)C(F)(F)F,98,42,9
COc1cc2nc(N(C)Cc3cc4c(Cl)cccc4s3)nc(N)c2cc1OC.Cl,90,27,32
Cc1nn(-c2ccccc2)nc1C(=O)N(Cc1ccc(-c2ccc(CNCCc3ccc(S(C)(=O)=O)cc3)cn2)cc1)C(C)CN(C)C.O=C(O)C(F)(F)F (centres undefined),100,87,25
CN(C)C(=O)c1ccc(CN(Cc2ccc3c(c2)OCCO3)Cc2ccc3c(c2)OCO3)cc1,89,95,0
COc1ccc(CNC(=O)NC2CCN(c3ccnc(Nc4ccc(F)cc4)n3)CC2)cc1,87,4,16
CC(C)C[C@@H](/C=N/N1CC(=O)NC1=O)NC(=O)[C@H](CC(C)C)NC(=O)c1ccc(OCCN2CCOCC2)cc1,94,79,11
COc1ccc(NC(=O)N2CCCN(CCCCCNC(=O)/C=C/c3ccc(C(F)(F)F)cc3)CC2)cc1Cl,93,0,21
CCNc1cc(C(=O)N[C@@H](Cc2ccccc2)[C@H](O)CNC2CCC(C)(C)CC2)cc(N2CCCCS2(=O)=O)c1.Cl,98,71,1
CC1(C)C(=O)Nc2ccc3c(c21)CC1SC(=O)NN=C31 (centres undefined),96,92,6

Structure (SMILES),Inhibition (Plasmodium falciparum [1]) [%],Inhibition (Plasmodium falciparum [2]) [%],Inhibition (HepG2) [%]
CCc1c(CCNCCCCCCNCCc2ccc(OC)cc2)ccc(OC)c1OC.Cl,98,0,16
CO/C(=C\C=C\c1cc2cc(Cl)c(Cl)cc2[nH]1)C(=O)NCCCN1CCN(c2cccc(OCC(=O)Nc3ccccc3)c2)CC1,100,81,49
COc1ccc(Nc2nccc(N3CCC(NC(=O)C(C)c4ccc(Cl)cc4)C3)n2)cc1 (centres undefined),85,97,35
CC(C)(C)OC(=O)NCc1ccc(Nc2nnc(-c3cccc(OCC(=O)NCc4cc(C(F)(F)F)cc(C(F)(F)F)c4)c3)o2)cc1,90,19,32
COc1c(CN2CCOCC2)cccc1-c1cc2c(-c3ccc(C(=O)O)c(C(C)C)c3)ccnc2[nH]1.O=C(O)C(F)(F)F,98,90,44
O=C(Nc1ccc(CN2CCN(S(=O)(=O)c3ccc(Cl)s3)CC2)cc1)c1cccs1.O=C(O)C(F)(F)F,92,87,14
CCc1cn2c3c(cc(C(=O)N[C@@H](Cc4ccccc4)[C@H](O)CNC4CCOCC4)cc13)N(CC(F)(F)F)S(=O)(=O)CC2.O=CO,98,98,4
O=C(/C=C/c1ccc(Cl)c(Cl)c1)NC1CCC(CN2CCC(c3c[nH]c4ccncc34)CC2)CC1 (centres undefined),100,96,16
CCCc1cc(=O)[nH]c(-n2nc(C)cc2NC(=O)c2cc3ccccc3o2)n1,90,63,39
CCOc1ccc2c(c1)C(C)(c1ccc3c(c1)C(C)CC(C)(C)N3)CC(C)(C)N2 (centres undefined),94,3,5
COc1ccccc1CCNc1nc(C)cc(N[C@@H](CC(C)C)C(=O)NCc2cccs2)n1.O=C(O)C(F)(F)F,96,31,20
CC(C)(C)C/C=C\c1ccc(C(=O)NCC2CC2)cc1,94,88,0
CCc1ccc(NC(=O)c2ccc(CN3CCCN(Cc4ccc(C)s4)CC3)cc2)cc1.O=C(O)C(F)(F)F,87,0,48
Cc1cn(CC(=O)Nc2cccc(-c3cccc(-c4nc5cccc(C)c5[nH]4)c3)c2)c(=O)[nH]c1=O,100,100,2
CCOc1cc(CC)ccc1C1CCN(CCN2CCC(NC(=O)c3ccc(-c4ccc(C#N)cc4)cc3)CC2)CC1,100,71,32
N#Cc1cccc(NC(=O)c2ccc(S(=O)(=O)NCC3CCCN3CC3CCCCC3)cc2)c1.O=C(O)C(F)(F)F (centres undefined),88,18,25
CC(C)Oc1ccc(N2CCN(CCCCNC(=O)c3ccc(NC(=O)c4ccc(Cl)cc4)cc3)CC2)c(OC(C)C)c1,100,85,31
CC(c1cccc(Nc2nccc(-c3c(-c4cccc(NC(=O)c5c(F)cccc5F)c4)nn4ncccc34)n2)c1)S(C)(=O)=O (centres undefined),98,98,79
COc1nc2c(N3CCN(CCNCc4ccc5c(n4)NC(=O)CS5)CC3)ccnc2cc1F,100,96,18
CO/C(=C\C=C\c1cc2cc(Cl)c(Cl)cc2[nH]1)C(=O)NCCCN1CCN(c2cccc(O)c2)CC1,91,100,46

Structure (SMILES),Inhibition (Plasmodium falciparum [1]) [%],Inhibition (Plasmodium falciparum [2]) [%],Inhibition (HepG2) [%]
CN(C)Cc1cc2c(O)c(Cc3ccccc3)ccc2o1,85,69,3
COc1cccc2c(NN=Cc3ccccc3Cl)cc(C)nc12,100,100,22
COc1cccc(CNC(=O)c2cccc(-c3ccc(CN4CCC(N5CCCC5)CC4)cc3)n2)c1.O=C(O)C(F)(F)F,100,76,16
COc1ccc(C(=O)C2CC2CN(C)CC(O)c2cc(C)c(OC)cc2C)cc1.O=C(O)C(F)(F)F (centres undefined),90,77,8
CC(C)(C)c1ccc(CNC(=O)c2ccc(CNC3CCC(N)CC3)s2)cc1 (centres undefined),100,10,41
Cc1cccc(CNc2nc(C)cc(N[C@@H](CC(C)C)C(=O)NCc3cccc(F)c3)n2)c1.O=C(O)C(F)(F)F,91,32,13
Cc1ccc(NC(=O)NC2CCN(CCCCCNC(=O)/C=C/c3ccc(Cl)c(Cl)c3)CC2)cc1C,100,25,36
COc1ccccc1CCNC(=O)c1cnc(N2CCN(c3ccncc3)CC2)c(Cl)c1.O=C(O)C(F)(F)F,98,54,30
Cc1cc(N[C@@H](CC(C)C)C(=O)NCCc2ccccc2)nc(NCC2CCCCC2)n1.O=C(O)C(F)(F)F,97,65,19
CCCc1cc(Cc2cnc(N)nc2N)cc(CCC)c1OC.Cl,92,1,18
COc1ccc(Nc2nccc(N3CCC(NC(=O)c4cc5ccccc5s4)C3)n2)cc1 (centres undefined),99,86,1
O=C(Nc1ccc(OC2CCN(Cc3ccsc3)C2)c(Cl)c1)c1ccc2ncccc2c1.O=C(O)C(F)(F)F (centres undefined),88,10,84
COc1ccc(CCNCCCCCCNCCc2ccc(-c3ccccc3)cc2)cc1OC.Cl,99,35,100
CN1CCN(Cc2ccc(OCc3cccc(COc4ccc(CN5CCN(C)CC5)cc4I)c3)c(I)c2)CC1.Cl,92,69,93
COc1ccc(C(=O)NCC(C)(C)c2nc(-c3ccc(Cl)c(O)c3)c(-c3ccncc3)[nH]2)cc1OCCN(C(C)C)C(C)C.Cl,100,96,62
C=C1C(C(=O)OCC)=CN(CC)c2cc(O[C@H]3CCN(C(=O)OC(C)(C)C)C3)ccc21,98,75,9
Cc1ccc(Cc2c[nH]c(NCCSCc3ccc(CN4CCOCC4)o3)nc2=O)cn1,95,0,2
CCCn1c(=N)c(C(=O)NCCc2ccccc2)cc2c(=O)n3cccc(C)c3nc21,100,64,8
